Several values for one entry are separate records, joined by “and”; a condition that tells them apart may be missing. Equal values may be shown once. Records with an inconclusive call do not appear. A call without a number means that no potency is given here. Some compounds were tested as several samples or in several runs, with calls that do not always agree. Activity calls are given as the source filed them. Unless noted, calls come from the whole dose curve; as a rule, active = well fitted curve in the direction sought with a large enough effect in the repeat runs; inconclusive = weak or mixed curves; inactive = no such curve, though single readings can be large; an effect the other way counts as inactive or inconclusive.
Tests used:
[1] = qHTS assay to identify small molecule antagonists of the glucocorticoid receptor (GR) signaling pathway - cell viability counter screen (AID 720693); note: nearly all actives have a fitted effect of over 55% in size; note: potency is the fitted concentration of half-maximal effect
[2] = qHTS assay for identifying genotoxic compounds that show differential cytotoxicity against isogenic chicken DT40 cell lines with known DNA damage response pathways - wild type cell line (AID 743012); note: nearly all actives have a fitted effect of over 60% in size; note: potency is the fitted concentration of half-maximal effect
Summary of the method: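 300 wt DT40 cells/well; cpd (DMSO) pintool-transferred after ~0.5 h at 37 C/5% CO2; 40 h incubation; CellTiter-Glo added, 30 min RT; luminescence read.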

[3] = qHTS assay for identifying genotoxic compounds that show differential cytotoxicity against isogenic chicken DT40 cell lines with known DNA damage response pathways - Rev3 mutant cell line (AID 743014); note: nearly all actives have a fitted effect of over 55% in size; note: potency is the fitted concentration of half-maximal effect
[4] = qHTS assay for identifying genotoxic compounds that show differential cytotoxicity against isogenic chicken DT40 cell lines with known DNA damage response pathways - Rad54/Ku70 mutant cell line (AID 743015); note: nearly all actives have a fitted effect of over 60% in size; note: potency is the fitted concentration of half-maximal effect
[5] = qHTS assay to identify small molecule antagonists of the androgen receptor (AR) signaling pathway - cell viability counter screen (AID 743033; note: nearly all actives have a fitted effect of over 45% in size; note: potency is the fitted concentration of half-maximal effect)
[6] = target: Androgen receptor (Homo sapiens) (UniProt P10275); test: qHTS assay to identify small molecule antagonists of the androgen receptor (AR) signaling pathway (AID 743035; active = well fitted inhibition curve with a large enough effect in the signal ratio in the repeat runs, not every such curve was filed as active; the % refers to the signal ratio; note: potency is the fitted concentration of half-maximal effect)
Chain of Androgen receptor (Homo sapiens) (P10275 whole entry, looked up): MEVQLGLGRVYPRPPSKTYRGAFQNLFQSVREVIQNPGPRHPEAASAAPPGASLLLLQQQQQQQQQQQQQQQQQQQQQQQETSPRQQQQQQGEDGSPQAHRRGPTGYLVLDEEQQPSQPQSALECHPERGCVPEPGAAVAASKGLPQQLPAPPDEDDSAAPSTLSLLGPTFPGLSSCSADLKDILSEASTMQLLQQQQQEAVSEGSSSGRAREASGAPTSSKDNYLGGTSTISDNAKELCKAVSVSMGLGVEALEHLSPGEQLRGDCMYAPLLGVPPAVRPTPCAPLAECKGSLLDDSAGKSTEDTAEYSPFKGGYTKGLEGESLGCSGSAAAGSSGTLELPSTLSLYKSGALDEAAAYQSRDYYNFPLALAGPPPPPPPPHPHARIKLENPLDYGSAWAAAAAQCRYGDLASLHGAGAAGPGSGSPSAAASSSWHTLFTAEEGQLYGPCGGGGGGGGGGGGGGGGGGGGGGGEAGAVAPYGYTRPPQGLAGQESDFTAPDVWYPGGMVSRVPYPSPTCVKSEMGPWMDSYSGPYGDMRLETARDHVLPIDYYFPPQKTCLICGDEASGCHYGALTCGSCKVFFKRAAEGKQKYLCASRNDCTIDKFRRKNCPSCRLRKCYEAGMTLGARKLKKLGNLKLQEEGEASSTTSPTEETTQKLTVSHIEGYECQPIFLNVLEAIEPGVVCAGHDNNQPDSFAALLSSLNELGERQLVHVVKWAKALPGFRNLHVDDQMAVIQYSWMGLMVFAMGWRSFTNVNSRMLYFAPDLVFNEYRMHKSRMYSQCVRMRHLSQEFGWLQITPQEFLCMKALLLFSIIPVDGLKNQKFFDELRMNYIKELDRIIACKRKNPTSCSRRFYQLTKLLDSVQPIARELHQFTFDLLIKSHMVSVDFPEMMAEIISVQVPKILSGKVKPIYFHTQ
Summary of the method: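 In this cell-based reporter screen, compounds were tested in concentration series against R1881-activated HEK293 cells expressing beta-lactamase under UAS control; after 16 h at 37C, FRET substrate was added and fluorescence read 2 h later.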

[7] = target: Androgen receptor (Homo sapiens) (UniProt P10275); test: qHTS assay to identify small molecule agonists of the androgen receptor (AR) signaling pathway using the MDA cell line (AID 743040; note: nearly all actives have a fitted effect of over 20% in size); conditions: MDA-kb2 AR-luc cells, MMTV luciferase, 16 h, stronger effect = higher value
Summary of the method: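 Agonist activity is measured as luciferase luminescence in human MDA-kb2 cells whose MMTV reporter responds to both AR and GR. Compounds in DMSO incubate 16 h at 37C, 0% CO2, and ONE-Glo is read after 30 min.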

[8] = qHTS assay to identify small molecule antagonists of the androgen receptor (AR) signaling pathway using the MDA cell line - cell viability counter screen (AID 743041; note: nearly all actives have a fitted effect of over 45% in size; note: potency is the fitted concentration of half-maximal effect)
Summary of the method: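 qHTS viability read-out; MDA-kb2 AR-luc; R1881-stimulated; 16 h exposure at 37C, 0% CO2; CellTiter-Fluor, 30 min; fluorescence intensity.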

[9] = target: Androgen receptor (Homo sapiens) (UniProt P10275); test: qHTS assay to identify small molecule antagonists of the androgen receptor (AR) signaling pathway using the MDA cell line (AID 743042; note: nearly all actives have a fitted effect of over 55% in size; note: potency is the fitted concentration of half-maximal effect)
Summary of the method: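 MDA-kb2 cells (human breast carcinoma, stably carrying an MMTV-luciferase reporter responsive to AR and GR) were plated at 3,000 cells/well and preincubated 5 hr at 37C, then given compound plus R1881 agonist for 16 h. ONE-Glo luminescence was read.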

[10] = target: Androgen receptor (Homo sapiens) (UniProt P10275); test: qHTS assay to identify small molecule agonists of the androgen receptor (AR) signaling pathway (AID 743036; active = well fitted activation curve with a large enough effect in the signal ratio in the repeat runs, with a control signal flat, not every such curve was filed as active; the % refers to the signal ratio)
Summary of the method: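 AR-UAS-bla HEK293 cells, plated 4 h before dosing, were treated with compound for 16 h at 37C. beta-Lactamase reporter read after 2 h with LiveBLAzer B/G FRET substrate at room temperature.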

SMILES	Potency [1]	Potency [2]	Potency [3]	Potency [4]	Potency [5]	Potency [6]	activity change ([7]; at 70.3 µM (top of the series))	Potency [8]	Potency [9]	Potency [10]	activity change ([7]; at 95 µM (top of the series))
O=C(O)c1nn(Cc2ccc(Cl)cc2Cl)c2ccccc12	inactive	inactive	inactive	inactive	inactive	inactive	1.75% (inactive) and 0.87% (inactive)	inactive	inactive	–	–
CC1(C)C(C(=O)OC(C#N)c2cccc(Oc3ccccc3)c2)C1(C)C (configuration not stated)	inactive	inactive and 48.5 µM (active)	inactive	inactive and 54.4 µM (active)	inactive	–	–	–	–	–	–
CC(C)Nc1ccc(Nc2ccccc2)cc1	inactive	5.96 µM (active) and 17.2 µM (active) and 12.2 µM (active)	10.6 µM (active) and 12.1 µM (active) and 13.7 µM (active)	8.41 µM (active) and 15.3 µM (active) and 10.9 µM (active)	21.8 µM (active) and 49 µM (active)	–	–	–	–	–	–
CNC(=S)S	inactive	inactive	inactive	inactive	inactive	–	–	inactive	–	–	–
CCNCC	inactive	inactive	inactive	inactive	inactive	–	–	inactive	–	–	–
O=C(O)CF	inactive	inactive	inactive	inactive	inactive	–	–	inactive	–	–	–
CCOS(=O)(=O)OCC	inactive	inactive	inactive and 54.5 µM (active)	inactive	inactive	–	–	–	–	–	–
CCC1(c2ccc(N)cc2)CCC(=O)NC1=O (configuration not stated)	inactive	inactive	inactive	inactive	inactive	inactive	-1.61% (inactive) and 2% (inactive)	inactive	inactive	inactive	–
COc1ccc(O)c(C(C)(C)C)c1	inactive	inactive	inactive	inactive	inactive	–	–	inactive	–	–	–
CCOP(=O)(O)OCC (tested in a mixture with another compound)	17.2 µM (active)	inactive and 96.1 nM (active)	inactive and 85.6 nM (active)	inactive and 96.1 nM (active)	inactive and 17.2 µM (active)	–	–	–	–	–	–
Nc1ccc2ccccc2c1	inactive	inactive	inactive and 68.6 µM (active)	inactive	inactive	–	–	–	–	–	–
C[N+](C)(C)CC(=O)[O-]	inactive	inactive	inactive	inactive	inactive	–	–	inactive	–	–	–
CC1=C(C(=O)Nc2ccccc2)SCCO1	inactive	62.1 µM (active) and 17.2 µM (active)	24.7 µM (active) and 12.2 µM (active)	62.1 µM (active) and 19.3 µM (active)	inactive	–	4% (inactive)	–	inactive	inactive	0.0315% (inactive)
CCCCCCCC[N+](C)(CCCCCCCC)CCCCCCCC	13.8 µM (active) and 5.5 µM (active) and 11 µM (active)	768 nM (active) and 433 nM (active) and 306 nM (active)	433 nM (active) and 686 nM (active)	610 nM (active) and 273 nM (active) and 386 nM (active)	3.46 µM (active) and 872 nM (active) and 3.47 µM (active)	–	–	–	–	–	–
Cc1ccc([N+](=O)[O-])cc1	inactive	inactive	inactive	inactive	inactive	–	–	inactive	–	–	–
[Cl-].[Cl-].[Cl-].[Fe+3]	inactive	inactive	inactive	inactive	inactive	–	–	–	–	–	–
CCCCOCC1CO1 (configuration not stated)	inactive	inactive	inactive	inactive	inactive	–	–	–	–	–	–
C=CC(=O)OCC(CC)(COC(=O)C=C)COC(=O)C=C	12.6 µM (active) and 11 µM (active)	2.8 µM (active) and 3.06 µM (active)	1.58 µM (active) and 3.06 µM (active)	2.5 µM (active) and 2.43 µM (active)	7.97 µM (active) and 12.3 µM (active)	4.48 µM (active)	-11.9% (inactive)	62.8 µM (active) and 30.6 µM (active)	8.87 µM (active) and 6.86 µM (active)	–	-11.2% (inactive)
CC(C)(c1ccc(OCC2CO2)cc1)c1ccc(OCC2CO2)cc1 (configuration not stated)	inactive	24.3 µM (active)	2.47 µM (active) and 3.06 µM (active)	55.2 µM (active) and 27.3 µM (active)	inactive	inactive	-0.897% (inactive)	inactive	inactive	inactive	-0.522% (inactive)
O=C1C(Cl)=C(Cl)C(=O)c2ccccc21	21.9 µM (active) and 19.5 µM (active)	2.18 µM (active) and 486 nM (active)	972 nM (active) and 969 nM (active)	2.18 µM (active) and 545 nM (active)	4.91 µM (active) and 7.76 µM (active)	–	–	inactive	–	–	–
CC(C)(c1ccccc1)c1ccc(O)c(C(C)(C)c2ccccc2)c1	21.7 µM (active) and 24.5 µM (active)	21.5 µM (active) and 9.69 µM (active)	15.2 µM (active) and 8.63 µM (active)	13.6 µM (active) and 9.69 µM (active)	48.5 µM (active) and 49 µM (active)	–	–	–	–	–	–
Nc1ncn[nH]1	inactive	inactive	inactive	inactive	inactive	–	–	inactive	–	–	–

Source: PubChem BioAssay (Tox21)
